Eleven compounds from ChEMBL document CHEMBL3988442, “University of Dundee, Small-Polar-MMV Screening Library” (2021) can be followed below.

What all share (design): scale not given: direction of the effect not stated beside the values
The target in assay [1] is Protein translocase subunit SecA (Escherichia coli (strain K12)) (UniProt P10408). Briefly: Assay to Identify E. coli SecA ATPase Inhibitors. The following applies: 30 µM. Type of assay: functional.
Assay [2] addresses T1, Ubiquitin-activating enzyme e1, putative (Leishmania donovani (strain BPK282A1)) (UniProt E9BSI1).
T1 sequence (whole entry): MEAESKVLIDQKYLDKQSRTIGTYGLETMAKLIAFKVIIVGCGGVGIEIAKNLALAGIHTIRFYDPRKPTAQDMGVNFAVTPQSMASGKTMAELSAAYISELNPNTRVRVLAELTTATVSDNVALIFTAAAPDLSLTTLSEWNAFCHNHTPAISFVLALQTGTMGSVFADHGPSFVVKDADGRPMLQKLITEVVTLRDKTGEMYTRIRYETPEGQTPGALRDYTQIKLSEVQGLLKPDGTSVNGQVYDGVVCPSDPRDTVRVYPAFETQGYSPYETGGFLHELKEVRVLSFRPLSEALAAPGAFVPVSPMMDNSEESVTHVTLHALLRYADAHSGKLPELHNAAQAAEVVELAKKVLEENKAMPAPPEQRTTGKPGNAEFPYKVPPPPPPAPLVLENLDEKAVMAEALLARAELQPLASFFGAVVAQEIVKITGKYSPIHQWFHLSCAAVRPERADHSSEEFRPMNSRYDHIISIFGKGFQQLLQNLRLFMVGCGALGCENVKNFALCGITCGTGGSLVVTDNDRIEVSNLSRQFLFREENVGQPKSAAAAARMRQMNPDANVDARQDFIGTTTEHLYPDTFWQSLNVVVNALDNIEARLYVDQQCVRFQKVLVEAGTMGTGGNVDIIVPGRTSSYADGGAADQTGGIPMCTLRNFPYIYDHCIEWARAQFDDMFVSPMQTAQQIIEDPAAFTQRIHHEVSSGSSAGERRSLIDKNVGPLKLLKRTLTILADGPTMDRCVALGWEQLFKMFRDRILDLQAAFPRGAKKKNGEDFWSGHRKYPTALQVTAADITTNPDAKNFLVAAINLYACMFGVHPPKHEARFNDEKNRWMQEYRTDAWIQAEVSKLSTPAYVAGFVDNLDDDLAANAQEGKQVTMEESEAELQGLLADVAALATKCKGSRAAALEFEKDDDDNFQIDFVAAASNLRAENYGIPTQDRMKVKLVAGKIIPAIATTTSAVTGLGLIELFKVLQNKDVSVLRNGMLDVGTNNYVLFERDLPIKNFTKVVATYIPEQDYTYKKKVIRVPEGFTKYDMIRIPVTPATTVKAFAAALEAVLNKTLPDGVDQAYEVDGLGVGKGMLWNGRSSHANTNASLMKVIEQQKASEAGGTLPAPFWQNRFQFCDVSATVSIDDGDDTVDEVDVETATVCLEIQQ
The assay is described as follows: Leishmania donovani Ubiquitin Activating Enzyme (LdE1). Type of assay: functional. The note with it: 30 µM.

Assay [3] has as its target AMP-activated protein kinase, AMPK (Homo sapiens) (UniProt P54646+O43741+P54619+Q9UGJ0+Q9Y478+Q13131+Q9UGI9). The assay is described as follows: AMP-dependent Kinase enzyme assay. An in vitro enzyme assay that detects ADP turnover that is directly proportional to AMPK activity. This uses naive AMPK that is activated during the assay with MK-8722. The note with it: 30 µM. Format: functional.

In assay [4] the target is Sialic acid-binding Ig-like lectin 9 (Homo sapiens) (UniProt Q9Y336). Briefly: Hs-Siglec9 ALPHAscreen SOP 20170721. The following applies: 10 µM.
A further assay relates to Trypanosoma cruzi. Briefly: Trypanosoma cruzi phosphomannomutase and mannose-1-phosphate guanylyltransferase assay. Format: functional. The following applies: 10 µM.
Assay [5] has as its target T2, Arginase-2, mitochondrial (Homo sapiens) (UniProt P78540).
T2 sequence (whole entry): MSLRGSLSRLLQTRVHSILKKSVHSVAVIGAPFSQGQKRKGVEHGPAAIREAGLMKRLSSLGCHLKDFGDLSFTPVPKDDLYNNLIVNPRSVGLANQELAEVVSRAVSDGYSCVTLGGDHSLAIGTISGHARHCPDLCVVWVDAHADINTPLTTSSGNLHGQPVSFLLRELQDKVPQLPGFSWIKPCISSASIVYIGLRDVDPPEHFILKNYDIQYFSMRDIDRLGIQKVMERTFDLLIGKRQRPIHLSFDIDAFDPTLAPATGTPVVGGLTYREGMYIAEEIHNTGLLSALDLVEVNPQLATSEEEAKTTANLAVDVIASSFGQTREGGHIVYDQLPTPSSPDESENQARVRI
The assay is described as follows: in vitro enzyme assay to detect the production of urea directly proportional to the activity of Arginase II. Also: in the data most compounds retested in dose-response had high values. Type of assay: functional. The note with it: 33.3 µM.

The target of assay [6] is T3, Proteasome subunit beta (Trypanosoma cruzi) (UniProt O96673).
T3 sequence (whole entry): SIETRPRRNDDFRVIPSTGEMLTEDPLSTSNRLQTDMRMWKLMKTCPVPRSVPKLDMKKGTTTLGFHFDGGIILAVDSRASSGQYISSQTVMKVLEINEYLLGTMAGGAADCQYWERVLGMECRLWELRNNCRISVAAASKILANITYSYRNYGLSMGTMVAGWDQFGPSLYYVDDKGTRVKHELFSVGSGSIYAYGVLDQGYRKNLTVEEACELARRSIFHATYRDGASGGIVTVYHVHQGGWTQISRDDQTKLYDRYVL
The assay is described as follows: Trypanosoma cruzi proteasome chymotrypsin-like activity (TcProtChymo) assay. Also: in the data most compounds retested in dose-response had high values. The following applies: 9.37 µM. Type of assay: functional.

For the next assay, the species on record is Homo sapiens. The assay is described as follows: To identify inhibition of the IFN signalling (Jak-Stat) pathway via expression of an eGFP reporter gene under the control of an IFN-stimulated response element (ISRE) containing MxA promoter. Format: functional. The following applies: 30 µM.
Assay [7] addresses T4, Tyrosyl-tRNA synthetase, putative (Trypanosoma cruzi (strain CL Brener)) (UniProt Q4DSP6).
T4 sequence (whole entry): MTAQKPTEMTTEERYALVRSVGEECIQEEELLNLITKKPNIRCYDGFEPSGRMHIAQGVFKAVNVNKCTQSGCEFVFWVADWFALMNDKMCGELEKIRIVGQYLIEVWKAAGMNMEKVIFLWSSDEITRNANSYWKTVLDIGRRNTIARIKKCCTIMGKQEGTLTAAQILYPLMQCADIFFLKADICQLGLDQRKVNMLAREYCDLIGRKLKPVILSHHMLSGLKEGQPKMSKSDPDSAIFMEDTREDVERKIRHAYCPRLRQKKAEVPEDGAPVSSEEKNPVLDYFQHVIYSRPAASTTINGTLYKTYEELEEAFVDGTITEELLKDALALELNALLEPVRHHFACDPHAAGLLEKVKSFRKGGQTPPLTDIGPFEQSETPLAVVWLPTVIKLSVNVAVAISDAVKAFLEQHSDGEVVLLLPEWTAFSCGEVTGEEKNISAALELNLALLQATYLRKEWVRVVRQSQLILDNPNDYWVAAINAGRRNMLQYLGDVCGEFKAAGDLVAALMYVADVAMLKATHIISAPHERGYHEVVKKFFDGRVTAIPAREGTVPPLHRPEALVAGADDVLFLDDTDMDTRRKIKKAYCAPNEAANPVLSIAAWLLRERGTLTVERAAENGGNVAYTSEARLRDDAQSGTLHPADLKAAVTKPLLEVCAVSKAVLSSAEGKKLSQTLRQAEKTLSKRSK
Briefly: Trypanosoma cruzi tyrosyl tRNA synthetase (TcYRS) _High Tyrosine SOP. Also: in the data most compounds retested in dose-response had high values. Format: functional. The note with it: 30 µM.

Assay [8] deals with T4, Tyrosyl-tRNA synthetase, putative (Trypanosoma cruzi (strain CL Brener)). The assay is described as follows: Trypanosoma cruzi tyrosyl tRNA synthetase (TcYRS) SOP. Type of assay: functional. The following applies: 30 µM.
For assay [9], the target named is Chromo domain-containing protein 1 (Saccharomyces cerevisiae (strain ATCC 204508 / S288c) (Baker's yeast)) (UniProt P32657). The assay is described as follows: ScCHD-1 Enzyme Inhibition Assay. Also: in the data most compounds retested in dose-response had high values. Type of assay: functional. The following applies: 30 µM.

For some of these results: Entries with a potency or affinity are not part of this list.

Chain of Protein translocase subunit SecA (Escherichia coli (strain K12)) (P10408 whole entry): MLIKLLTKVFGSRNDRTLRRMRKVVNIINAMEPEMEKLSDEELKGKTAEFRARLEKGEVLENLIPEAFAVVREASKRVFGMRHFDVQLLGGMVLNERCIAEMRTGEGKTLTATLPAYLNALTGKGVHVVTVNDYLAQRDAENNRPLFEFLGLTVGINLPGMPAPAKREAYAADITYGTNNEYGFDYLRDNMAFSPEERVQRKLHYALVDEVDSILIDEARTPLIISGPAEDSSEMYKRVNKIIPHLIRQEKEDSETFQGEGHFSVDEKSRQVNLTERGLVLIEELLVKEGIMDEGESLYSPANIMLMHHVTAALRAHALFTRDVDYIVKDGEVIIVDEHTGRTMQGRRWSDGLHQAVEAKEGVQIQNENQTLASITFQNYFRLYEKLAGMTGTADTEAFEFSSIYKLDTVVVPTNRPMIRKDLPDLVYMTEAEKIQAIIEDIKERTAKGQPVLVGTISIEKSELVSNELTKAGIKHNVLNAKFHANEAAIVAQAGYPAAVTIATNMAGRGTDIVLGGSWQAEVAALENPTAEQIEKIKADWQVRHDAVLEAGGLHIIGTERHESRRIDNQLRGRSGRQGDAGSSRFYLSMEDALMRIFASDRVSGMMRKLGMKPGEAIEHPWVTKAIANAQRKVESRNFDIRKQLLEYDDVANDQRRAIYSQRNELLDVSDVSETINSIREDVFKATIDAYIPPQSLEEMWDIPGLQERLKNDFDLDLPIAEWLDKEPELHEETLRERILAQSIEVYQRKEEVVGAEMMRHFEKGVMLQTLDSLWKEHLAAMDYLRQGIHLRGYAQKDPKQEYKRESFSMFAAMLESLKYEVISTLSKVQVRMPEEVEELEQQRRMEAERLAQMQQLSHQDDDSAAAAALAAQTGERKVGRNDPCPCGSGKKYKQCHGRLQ
Chain of Sialic acid-binding Ig-like lectin 9 (Homo sapiens) (Q9Y336 whole entry): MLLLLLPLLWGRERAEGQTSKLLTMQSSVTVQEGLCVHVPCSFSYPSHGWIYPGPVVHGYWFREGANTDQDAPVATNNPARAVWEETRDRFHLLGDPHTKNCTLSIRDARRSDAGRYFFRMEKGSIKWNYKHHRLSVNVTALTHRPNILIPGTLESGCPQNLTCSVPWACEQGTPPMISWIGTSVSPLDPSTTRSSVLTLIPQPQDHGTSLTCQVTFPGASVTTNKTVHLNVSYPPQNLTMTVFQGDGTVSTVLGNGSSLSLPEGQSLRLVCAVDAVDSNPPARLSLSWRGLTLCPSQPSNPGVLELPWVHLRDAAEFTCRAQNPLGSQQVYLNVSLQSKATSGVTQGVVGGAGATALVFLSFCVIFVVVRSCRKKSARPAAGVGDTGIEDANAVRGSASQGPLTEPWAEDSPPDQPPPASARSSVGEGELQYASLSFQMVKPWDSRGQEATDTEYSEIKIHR
Chain of Chromo domain-containing protein 1 (Saccharomyces cerevisiae (strain ATCC 204508 / S288c) (Baker's yeast)) (P32657 whole entry, the tested form may be a part): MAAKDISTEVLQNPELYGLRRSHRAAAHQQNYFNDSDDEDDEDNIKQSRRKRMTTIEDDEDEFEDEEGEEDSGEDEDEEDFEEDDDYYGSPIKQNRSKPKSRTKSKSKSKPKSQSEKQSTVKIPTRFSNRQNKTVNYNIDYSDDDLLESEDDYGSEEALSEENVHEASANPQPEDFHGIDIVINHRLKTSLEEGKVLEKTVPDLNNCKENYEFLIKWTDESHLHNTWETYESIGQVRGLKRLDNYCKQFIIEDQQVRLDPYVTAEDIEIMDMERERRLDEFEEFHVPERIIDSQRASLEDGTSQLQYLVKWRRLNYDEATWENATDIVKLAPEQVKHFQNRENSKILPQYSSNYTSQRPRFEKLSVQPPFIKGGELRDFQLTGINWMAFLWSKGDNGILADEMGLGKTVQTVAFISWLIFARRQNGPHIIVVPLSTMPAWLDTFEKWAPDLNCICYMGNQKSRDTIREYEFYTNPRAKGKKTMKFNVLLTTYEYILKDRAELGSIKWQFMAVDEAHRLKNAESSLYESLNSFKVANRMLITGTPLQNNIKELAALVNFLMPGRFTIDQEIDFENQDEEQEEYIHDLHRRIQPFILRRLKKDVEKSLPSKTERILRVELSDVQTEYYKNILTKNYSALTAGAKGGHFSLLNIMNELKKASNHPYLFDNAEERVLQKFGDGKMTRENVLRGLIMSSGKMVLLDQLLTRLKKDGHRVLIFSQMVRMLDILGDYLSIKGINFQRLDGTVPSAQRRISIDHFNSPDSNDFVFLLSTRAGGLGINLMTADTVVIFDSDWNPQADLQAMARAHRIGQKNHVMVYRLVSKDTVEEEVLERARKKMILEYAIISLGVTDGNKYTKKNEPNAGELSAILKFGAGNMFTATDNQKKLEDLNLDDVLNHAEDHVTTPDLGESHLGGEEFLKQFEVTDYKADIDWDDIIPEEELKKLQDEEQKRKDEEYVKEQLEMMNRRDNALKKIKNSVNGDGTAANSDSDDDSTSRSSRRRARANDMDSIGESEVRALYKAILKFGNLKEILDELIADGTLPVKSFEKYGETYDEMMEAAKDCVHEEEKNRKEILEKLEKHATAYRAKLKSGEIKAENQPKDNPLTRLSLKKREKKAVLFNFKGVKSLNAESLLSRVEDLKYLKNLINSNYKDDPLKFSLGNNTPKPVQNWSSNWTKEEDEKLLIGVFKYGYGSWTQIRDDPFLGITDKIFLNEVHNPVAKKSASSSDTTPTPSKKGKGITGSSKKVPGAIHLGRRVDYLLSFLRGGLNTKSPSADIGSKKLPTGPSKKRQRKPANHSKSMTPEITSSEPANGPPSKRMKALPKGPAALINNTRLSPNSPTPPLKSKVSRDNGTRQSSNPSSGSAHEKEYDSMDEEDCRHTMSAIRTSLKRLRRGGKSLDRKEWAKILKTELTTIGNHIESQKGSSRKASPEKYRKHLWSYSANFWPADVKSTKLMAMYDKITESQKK

Regarding `Cc1csc(N2CCN(C(=O)CCc3ccccn3)CC2)n1`, the Percent Effect in assay [1] is -1.62%; in assay [2], 13.5%; in [3], -16%; in assay [4], 7.95%; in the assay with Trypanosoma cruzi it was 3.87%; in assay [5] it was -12.8%. Further, the Percent Effect in [6] is 10.8%; in the assay listed under Homo sapiens it was 6.58%; in [7] it was 10.3%; in [8], 25.9%; in assay [9] it was -12.7%.
Turning to `CN(C)CCn1c(=O)oc2ccc(NC(=O)C3CCCO3)cc21` (stereo unspecified), the Percent Effect in assay [1] is -6.72%; in assay [2] it was 5.33%; in assay [3] it was -5.94%; in [4], 4.64%; in the assay on Trypanosoma cruzi, -1.85%; in [5] it was 1.56%. The Percent Effect in assay [6] was 6.8%; in the assay filed under Homo sapiens, 5.49%; in [7], 8.2%; in [8], 11.1%; in assay [9] it was -5.1%.
Regarding `CN(C(=O)c1cc(Cl)c[nH]1)C1CCN(c2ccccn2)CC1`, the Percent Effect in assay [1] is -4.94%; in [2], -2.6%; in assay [3] it was -2.5%; in assay [4] it was -14.5%; in the assay with Trypanosoma cruzi, 6.17%; in [5] it was -4%. For the same compound, the Percent Effect in assay [6] is 9.46%; in the assay filed under Homo sapiens it was -0.502%; in [7], 13.3%; in [8], 23.5%; in [9], -20.8%.
On to `CNC(=O)Nc1cc(-c2ccccc2C)nn1CCO`, for which the Percent Effect was -4.2% in assay [1]; 7.89% in assay [2]; -1.72% in assay [3]; -9.84% in assay [4]; -3.8% in the assay with Trypanosoma cruzi; -5.92% in [5]. Also, the Percent Effect is 17.2% in [6]; -9.47% in the assay listed under Homo sapiens; 1.06% in assay [7]; 0% in [8]; -7.09% in assay [9].
As for `O=C(CC1CC1)NCc1cc(=O)n2c(n1)CN(Cc1ccoc1)CCC2`, the Percent Effect in assay [1] was -2.92%; in [2] it was -11%; in assay [3] it was -1.08%; in assay [4], 0.919%; with Trypanosoma cruzi, 7.34%; in [5], -1.2%. Moreover, the Percent Effect in assay [6] was 18.9%; in the assay filed under Homo sapiens, 4.85%; in [7], 3.12%; in assay [8], 6.17%; in assay [9], -3.77%.
Turning to `COc1ccc(OCCCN2CCOC(Cn3cccn3)C2)cc1` (stereo unspecified), the Percent Effect is -8.28% in assay [1]; 3.8% in assay [2]; 9.54% in [3]; 3.31% in assay [4]; -1.74% with Trypanosoma cruzi; 1.94% in assay [5]. Further, the Percent Effect in assay [6] was 2.74%; in the assay filed under Homo sapiens, 28.6%; in [7], 1.04%; in assay [8], 2.53%; in assay [9] it was -3.35%.
Take `O=C(NCCCNC(=O)c1cccc(O)c1)Nc1ccc(F)cc1F`: the Percent Effect in [1] was -7.43%; in assay [2], 18.4%; in assay [3], 7.05%; in assay [4] it was -5.18%; with Trypanosoma cruzi, 2.24%; in assay [5], -3.55%. The Percent Effect in assay [6] was 12.9%; in the assay filed under Homo sapiens it was 3.94%; in assay [7], 2.13%; in assay [8], 15.6%; in assay [9], -5.87%.
For `O=C(c1cccs1)N1CCC(n2nc(-c3ccco3)ccc2=O)CC1`, the Percent Effect in [1] was -6.35%; in assay [2], 12.2%; in assay [3] it was 7.9%; in [4], 14%; in the assay with Trypanosoma cruzi, -1.19%; in [5], -5.8%. Moreover, the Percent Effect in assay [6] was 12.9%; in the assay listed under Homo sapiens, 0.605%; in assay [7] it was 9.68%; in assay [8] it was 16.9%; in [9], -26.4%.
In the case of `O=C(CN1CCCC1Cn1cncn1)NCCOc1cccc(F)c1` (stereo unspecified), the Percent Effect in [1] is -4.88%; in assay [2], 0%; in assay [3], -3.72%; in assay [4], 14.3%; with Trypanosoma cruzi it was -0.84%; in [5] it was -2.52%. For the same compound, the Percent Effect was -3.47% in assay [6]; -2.63% in the assay listed under Homo sapiens; 0.493% in assay [7]; 1.24% in assay [8]; 5.23% in [9].
Regarding `O=C1NCCN1C1CCN(Cc2nc(-c3ccoc3)no2)CC1`, the Percent Effect in assay [1] was -1.17%; in [2] it was 5.2%; in assay [3], 2.43%; in assay [4], 5.09%; with Trypanosoma cruzi, 3.56%; in [5] it was -2.85%. Besides, the Percent Effect in assay [6] was 4.56%; in the assay listed under Homo sapiens, -2.53%; in [7] it was 0.971%; in [8], 12.2%; in [9], -2.45%.
With `CC(C)N1CCc2c(C#N)c(NCc3ccco3)n3cnnc3c2C1`, the Percent Effect in [1] was -3.81%; in assay [2] it was 7.89%; in [3] it was 6.37%; in assay [4], -3.12%; in the assay on Trypanosoma cruzi, -3.8%; in [5], 3.55%. Further, the Percent Effect is 15.4% in [6]; -16.1% in the assay filed under Homo sapiens; 1.06% in assay [7]; 7.79% in assay [8]; -9.63% in assay [9].
